The values that follow come from PubChem BioAssay (EPA / NIEHS).

Where “and” joins values, the source holds several entries; their conditions need not be identical. Equal entries are not always repeated. Calls of active or inactive are those of the source. The calls were made as follows: active = hit-call score of the fitted dose curve at least 0.9, where 1 is the maximum; inactive = score below 0.9.

Read-out in the assay: Secreted IgG (sIgG), gene 3500
The assay is described as follows: BSK_BT_sIgG: BioMAP Diversity Plus: BT Assay for Secreted IgG (sIgG) Biomarker Activity (AID 2284226). As to conditions: primary human B cells with PBMC. How it is done: BSK_BT is a cell-based, multiplexed-readout assay that uses B cell and peripheral blood mononuclear cells, a human vascular primary cell co-culture, with measurements taken at 24 hours after chemical dosing in a microplate: 96-well plate.BSK_BT_sIgG is an assay component measured in the BSK_BT assay. It measures secreted IgG related to regulation of gene expression using ELISA technology.Data from the assay component BSK_BT_sIgG was analyzed at the endpoint, BSK_BT_sIgG, in the positive analysis fitting direction relative to DMSO as the negative control and baseline of activity. Using a type of cytokine quantitation reporter, gain or loss-of-signal activity can be used to understand protein changes. To generalize the intended target to other relatable targets, this assay endpoint is annotated to the 'immunoglobulin' intended target family, where the subfamily is 'IgG'.
The levels of cell surface (or secreted, indicated by the prefix "s") biomarker endpoints were measured by ELISA. Overt cytotoxicity to cells in confluent adherent cultures (all systems other than the BT system) was assessed by measuring total protein levels using sulforhodamine B (SRB) staining in parallel cultures at the time of biomarker measurements, indicated as SRB endpoints. For proliferation assays for adherent cell types, individual cell types are cultured at sub-confluence and relative cell numbers quantified by SRB staining at time points optimized for each system (48 h: 3C and CASM3C systems; 72 h: BT and HDF3CGF systems; 96 h: SAg system). SRB was performed by staining cells with 0.1% SRB after fixation with 10% TCA and reading wells at 560 nm.Viability and proliferation of PBMC (T cells) was quantified by Alamar Blue reduction for the SAg and BT systems. For PBMC viability (referred to as PBMC Cytotoxicity within the assay endpoint names), cells were plated (75,000/well in a 96-well plate) and then chemical samples added for 1 h before addition of activators, SEB and TSST-1 (20 ng/mL final concentration each). Cells were incubated for 90 h. Then, Alamar Blue (20 uL/well) (Invitrogen, Cat DAL1100) was added for 6 h, and the plates were read with a fluorescence microplate reader at 546/580 nm (excitation/emission). For PBMC proliferation, cells were plated and activated as above but incubated for only 16 h prior to addition of Alamar Blue. Plates were read after 6 h.
A word on the AC50: it is the concentration giving half of the maximal activity seen. As to `OC(Cc1ccccc1Cl)(Cn1[nH]cnc1=S)C1(Cl)CC1` (stereo not given), the half-maximal activity concentration (AC50) is 23.8 µM (active).

With `CCOP(=O)(OCC)OC(=CCl)c1ccc(Cl)cc1Cl`, the AC50 was 20 µM (active).

With `C=CC(Cl)CCl` (stereo not given), the result was inactive.

For the molecule `c1ccc(-c2cccc(-c3ccccc3)c2)cc1`, the AC50 is 15.7 µM (active).

For `CC(C)N(C(=O)CCl)c1ccccc1`, the AC50 is 7.82 µM (active).

For the molecule `O=S(=O)(C(Cl)(Cl)Cl)C(Cl)(Cl)Cl`, the concentration at half-maximal activity (AC50) was 2.2 µM (active).

Regarding `O=[N+]([O-])c1cccc2ccccc12`, the result was inactive.

For the molecule `Cc1cc(Cl)ccc1OC(C)C(=O)O` (stereo not given), the result was inactive.

For `CCCCCCCCCCCCN(C)C`, the outcome was inactive.

For the molecule `Oc1cccc(-c2ccccc2)c1`, the outcome was inactive.

Regarding `Cc1ccc2nc3sc(=O)sc3nc2c1`, the half-maximal activity concentration (AC50) is 5 µM (active).

Take `CCC(C)(C#N)N=NC(C)(C#N)CC` (stereo not given): the outcome was inactive.

On to `Cc1ccccc1OP(=O)(Oc1ccccc1)Oc1ccccc1`, for which the AC50 is 30.9 µM (active).

Turning to `Cc1ccccc1OP(=O)(Oc1ccccc1C)Oc1ccccc1C`, the AC50 was 13.9 µM (active).

Consider `O=S(=O)(c1ccc(Cl)cc1)c1cc(Cl)c(Cl)cc1Cl`, for which the AC50 was 20 µM (active).

For the molecule `Cc1c([N+](=O)[O-])c(C)c([N+](=O)[O-])c(C(C)(C)C)c1[N+](=O)[O-]`, the result was inactive.

For the molecule `O=C(O)COc1cc(Cl)c(Cl)cc1Cl`, the outcome was inactive.

With `C[C@]12CC[C@@H](O)C[C@@H]1CC[C@@H]1[C@@H]2CC[C@]2(C)C(=O)CC[C@@H]12`, the AC50 was 20 µM (active).

For `CC(C)(COCC1CO1)COCC1CO1` (stereo not given), the AC50 is 16 µM (active).

Consider `CCOP(=S)(OCC)SCS(=O)(=O)C(C)(C)C`, for which the outcome was inactive.

For the molecule `O=[N+]([O-])c1ccc(Nc2ccccc2)cc1`, the half-maximal activity concentration (AC50) was 12.9 µM (active).

As for `NC(=O)CCl`, the result was inactive.

In the case of `Cc1cccc(OP(=O)(Oc2cccc(C)c2)Oc2cccc(C)c2)c1`, the outcome was inactive.

As to `Cc1ccc(OP(=O)(Oc2ccc(C)cc2C)Oc2ccc(C)cc2C)c(C)c1`, the concentration at half-maximal activity (AC50) was 15.4 µM (active).

Turning to `O=C1C=CC(=O)c2ccccc21`, the AC50 was 0.251 µM (active).

Consider `CCOC(=O)CC(=O)CCl`, for which the AC50 is 4.86 µM (active).

Consider `CCN(CC)C(=O)C(Cl)=C(C)OP(=O)(OC)OC`, for which the result was inactive.

Consider `Oc1c(Br)cc(Br)cc1Br`, for which the result was inactive.

Turning to `O=C(CCl)NCO`, the outcome was inactive.

Turning to `CC1(C)[C@H](C(=O)O[C@H](C#N)c2cccc(Oc3ccccc3)c2)[C@@H]1/C=C(\Cl)C(F)(F)F`, the AC50 was 25.1 µM (active) and 28.9 µM (active).

For the molecule `CCCCN(CCCC)C(=S)[S-].CCCCN(CCCC)C(=S)[S-].[Ni+2]`, the half-maximal activity concentration (AC50) was 2.66 µM (active).

`CCOC(=O)CCN(SN(C)C(=O)Oc1cccc2c1OC(C)(C)C2)C(C)C`: the AC50 is 27.5 µM (active).

As for `Cc1cc(Cl)ccc1N`, the outcome was inactive.

Consider `O=c1oc2ccccc2c(O)c1C(CC(O)c1ccc(-c2ccc(Br)cc2)cc1)c1ccccc1` (stereo not given), for which the concentration at half-maximal activity (AC50) is 20.8 µM (active).

Take `CC(C)=CC1C(C(=O)OCc2cccc(Oc3ccccc3)c2)C1(C)C` (stereo not given): the AC50 is 13.8 µM (active).

For the molecule `[Cl][Sn]([c]1ccccc1)([c]1ccccc1)[c]1ccccc1`, the AC50 is 0.313 µM (active).

For `Cc1cc(C(C)(C)c2ccc(O)c(C)c2)ccc1O`, the AC50 is 10 µM (active).

`COCC(=O)N(c1c(C)cccc1C)[C@H](C)C(=O)OC`: the outcome was inactive.

On to `Oc1ccc(Cc2ccc(O)cc2)cc1`, for which the outcome was inactive.

Take `Nc1c(Oc2ccccc2)cc(O)c2c1C(=O)c1ccccc1C2=O`: the result was inactive.
